Consider 40 targets from the supplement of paper PMC11001985.

A number with no mark means an inactive call.

Sequence of UniProt Q15149 (Q15149 whole entry): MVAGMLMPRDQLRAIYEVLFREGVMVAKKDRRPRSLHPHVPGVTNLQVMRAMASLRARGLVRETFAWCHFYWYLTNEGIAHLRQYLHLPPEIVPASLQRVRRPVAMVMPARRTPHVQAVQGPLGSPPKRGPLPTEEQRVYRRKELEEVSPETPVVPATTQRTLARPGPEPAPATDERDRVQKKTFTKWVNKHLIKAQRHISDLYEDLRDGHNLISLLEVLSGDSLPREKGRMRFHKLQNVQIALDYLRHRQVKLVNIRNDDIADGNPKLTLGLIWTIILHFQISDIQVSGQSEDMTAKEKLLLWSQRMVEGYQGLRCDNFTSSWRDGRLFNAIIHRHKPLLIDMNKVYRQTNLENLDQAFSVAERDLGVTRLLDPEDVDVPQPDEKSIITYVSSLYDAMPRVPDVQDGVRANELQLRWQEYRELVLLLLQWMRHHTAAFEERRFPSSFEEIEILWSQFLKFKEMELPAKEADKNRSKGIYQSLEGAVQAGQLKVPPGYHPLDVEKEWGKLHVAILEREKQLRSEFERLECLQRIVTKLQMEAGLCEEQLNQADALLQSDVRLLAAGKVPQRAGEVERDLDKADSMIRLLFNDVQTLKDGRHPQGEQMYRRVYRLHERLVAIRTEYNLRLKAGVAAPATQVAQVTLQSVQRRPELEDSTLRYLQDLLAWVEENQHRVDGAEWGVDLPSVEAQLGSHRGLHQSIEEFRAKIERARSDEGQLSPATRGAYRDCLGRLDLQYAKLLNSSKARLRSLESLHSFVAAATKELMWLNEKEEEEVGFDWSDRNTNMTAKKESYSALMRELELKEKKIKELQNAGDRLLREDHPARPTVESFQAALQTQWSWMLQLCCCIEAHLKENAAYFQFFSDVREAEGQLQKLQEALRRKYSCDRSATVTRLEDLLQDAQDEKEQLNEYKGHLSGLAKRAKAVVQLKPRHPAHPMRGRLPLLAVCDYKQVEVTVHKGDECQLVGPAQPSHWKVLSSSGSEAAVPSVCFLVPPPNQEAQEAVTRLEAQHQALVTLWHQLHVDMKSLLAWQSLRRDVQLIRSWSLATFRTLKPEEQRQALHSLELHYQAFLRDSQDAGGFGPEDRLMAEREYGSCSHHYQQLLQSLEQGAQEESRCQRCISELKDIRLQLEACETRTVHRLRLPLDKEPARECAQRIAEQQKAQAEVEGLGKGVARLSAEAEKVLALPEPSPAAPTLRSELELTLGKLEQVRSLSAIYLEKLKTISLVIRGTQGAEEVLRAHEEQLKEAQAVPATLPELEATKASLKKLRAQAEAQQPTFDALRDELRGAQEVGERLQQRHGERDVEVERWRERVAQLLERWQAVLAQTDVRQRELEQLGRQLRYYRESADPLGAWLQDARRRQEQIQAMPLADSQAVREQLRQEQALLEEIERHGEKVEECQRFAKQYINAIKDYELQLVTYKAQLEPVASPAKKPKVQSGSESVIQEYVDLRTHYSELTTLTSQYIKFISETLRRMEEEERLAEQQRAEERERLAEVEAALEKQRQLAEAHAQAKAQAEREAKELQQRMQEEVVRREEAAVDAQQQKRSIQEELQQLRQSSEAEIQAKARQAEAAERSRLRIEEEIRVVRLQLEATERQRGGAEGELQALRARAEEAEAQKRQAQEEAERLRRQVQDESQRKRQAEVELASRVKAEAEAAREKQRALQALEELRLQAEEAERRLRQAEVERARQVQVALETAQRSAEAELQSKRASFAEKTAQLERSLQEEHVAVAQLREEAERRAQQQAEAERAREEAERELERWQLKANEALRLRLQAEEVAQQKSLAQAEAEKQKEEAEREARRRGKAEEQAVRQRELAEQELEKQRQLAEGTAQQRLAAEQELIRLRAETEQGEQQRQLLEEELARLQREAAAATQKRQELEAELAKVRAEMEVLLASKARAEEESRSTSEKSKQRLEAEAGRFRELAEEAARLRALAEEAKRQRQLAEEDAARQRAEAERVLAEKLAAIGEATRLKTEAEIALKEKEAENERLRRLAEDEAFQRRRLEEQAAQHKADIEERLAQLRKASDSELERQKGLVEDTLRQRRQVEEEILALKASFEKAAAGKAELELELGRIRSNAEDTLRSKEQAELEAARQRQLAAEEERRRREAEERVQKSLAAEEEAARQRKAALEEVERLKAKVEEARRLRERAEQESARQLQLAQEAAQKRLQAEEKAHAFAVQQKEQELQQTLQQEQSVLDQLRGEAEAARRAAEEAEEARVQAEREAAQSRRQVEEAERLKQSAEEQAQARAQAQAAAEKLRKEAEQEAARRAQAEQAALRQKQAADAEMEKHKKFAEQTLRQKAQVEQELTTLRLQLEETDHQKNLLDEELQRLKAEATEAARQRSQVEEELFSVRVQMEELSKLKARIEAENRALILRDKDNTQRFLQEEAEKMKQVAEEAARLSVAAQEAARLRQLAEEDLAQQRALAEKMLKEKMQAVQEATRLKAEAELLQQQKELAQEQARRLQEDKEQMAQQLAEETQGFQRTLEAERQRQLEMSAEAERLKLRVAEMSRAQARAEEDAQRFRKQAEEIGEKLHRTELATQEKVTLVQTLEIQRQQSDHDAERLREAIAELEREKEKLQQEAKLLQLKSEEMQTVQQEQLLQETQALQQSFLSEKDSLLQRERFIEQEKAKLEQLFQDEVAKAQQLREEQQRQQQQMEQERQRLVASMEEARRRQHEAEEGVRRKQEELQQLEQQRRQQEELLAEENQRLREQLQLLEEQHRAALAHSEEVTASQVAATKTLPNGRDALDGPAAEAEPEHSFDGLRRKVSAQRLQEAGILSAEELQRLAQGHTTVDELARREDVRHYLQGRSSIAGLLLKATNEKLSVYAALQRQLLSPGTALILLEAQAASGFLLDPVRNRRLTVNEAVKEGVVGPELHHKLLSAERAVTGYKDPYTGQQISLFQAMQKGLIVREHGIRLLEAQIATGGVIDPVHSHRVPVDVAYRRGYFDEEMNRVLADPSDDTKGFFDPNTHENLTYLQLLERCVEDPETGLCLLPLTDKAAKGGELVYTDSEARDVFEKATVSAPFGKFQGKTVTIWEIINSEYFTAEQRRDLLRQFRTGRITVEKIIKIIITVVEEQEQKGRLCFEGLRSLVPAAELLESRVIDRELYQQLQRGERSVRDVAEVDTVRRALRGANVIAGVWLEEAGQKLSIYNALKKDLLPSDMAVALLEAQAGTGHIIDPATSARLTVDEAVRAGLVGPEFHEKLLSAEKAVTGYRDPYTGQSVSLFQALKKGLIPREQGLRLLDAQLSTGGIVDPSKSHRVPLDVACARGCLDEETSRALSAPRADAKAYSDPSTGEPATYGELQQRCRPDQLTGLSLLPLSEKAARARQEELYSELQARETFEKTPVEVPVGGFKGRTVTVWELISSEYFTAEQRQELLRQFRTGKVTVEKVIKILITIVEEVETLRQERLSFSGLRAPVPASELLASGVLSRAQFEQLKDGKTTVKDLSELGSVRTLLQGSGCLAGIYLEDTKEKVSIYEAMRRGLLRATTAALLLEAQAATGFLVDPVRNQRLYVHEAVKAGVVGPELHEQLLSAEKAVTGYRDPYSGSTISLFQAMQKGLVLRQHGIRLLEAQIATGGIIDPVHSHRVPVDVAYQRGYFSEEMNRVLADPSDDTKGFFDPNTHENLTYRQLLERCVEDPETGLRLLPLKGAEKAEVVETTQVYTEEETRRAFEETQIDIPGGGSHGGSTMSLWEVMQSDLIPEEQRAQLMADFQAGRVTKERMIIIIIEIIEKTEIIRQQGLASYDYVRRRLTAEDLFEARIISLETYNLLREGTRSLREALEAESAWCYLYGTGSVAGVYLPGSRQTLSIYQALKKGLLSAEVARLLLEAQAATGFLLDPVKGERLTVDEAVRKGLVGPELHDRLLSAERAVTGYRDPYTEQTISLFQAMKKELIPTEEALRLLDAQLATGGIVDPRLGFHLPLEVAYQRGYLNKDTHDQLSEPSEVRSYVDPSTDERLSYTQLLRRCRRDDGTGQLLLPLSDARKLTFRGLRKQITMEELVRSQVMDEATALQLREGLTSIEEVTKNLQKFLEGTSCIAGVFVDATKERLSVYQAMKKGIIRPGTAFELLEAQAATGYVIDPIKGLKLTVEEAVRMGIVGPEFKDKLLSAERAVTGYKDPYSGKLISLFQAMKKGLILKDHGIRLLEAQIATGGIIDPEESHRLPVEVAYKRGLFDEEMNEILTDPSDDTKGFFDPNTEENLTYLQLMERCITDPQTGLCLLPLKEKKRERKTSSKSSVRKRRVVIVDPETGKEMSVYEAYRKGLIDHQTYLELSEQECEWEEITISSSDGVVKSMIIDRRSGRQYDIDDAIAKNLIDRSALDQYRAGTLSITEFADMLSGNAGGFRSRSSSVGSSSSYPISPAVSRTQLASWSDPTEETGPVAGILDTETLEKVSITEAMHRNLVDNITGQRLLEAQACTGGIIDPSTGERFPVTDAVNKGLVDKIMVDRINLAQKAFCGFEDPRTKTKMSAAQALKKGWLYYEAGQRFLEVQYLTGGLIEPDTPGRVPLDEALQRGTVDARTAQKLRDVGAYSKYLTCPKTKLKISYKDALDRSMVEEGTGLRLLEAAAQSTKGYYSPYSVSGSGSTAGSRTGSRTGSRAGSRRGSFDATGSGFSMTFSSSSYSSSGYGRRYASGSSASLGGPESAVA
Sequence of UniProt Q13561 (Q13561 whole entry): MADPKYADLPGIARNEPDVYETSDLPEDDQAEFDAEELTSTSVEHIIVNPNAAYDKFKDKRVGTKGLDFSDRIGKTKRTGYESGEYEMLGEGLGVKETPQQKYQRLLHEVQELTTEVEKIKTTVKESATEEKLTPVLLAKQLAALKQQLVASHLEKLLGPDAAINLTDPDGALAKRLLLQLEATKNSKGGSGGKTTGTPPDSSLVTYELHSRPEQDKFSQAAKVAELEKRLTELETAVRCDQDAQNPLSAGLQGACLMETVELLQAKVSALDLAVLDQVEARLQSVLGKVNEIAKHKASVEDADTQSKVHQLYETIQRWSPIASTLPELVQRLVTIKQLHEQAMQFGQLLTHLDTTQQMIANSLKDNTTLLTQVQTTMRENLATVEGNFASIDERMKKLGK

Compound in the test: C#CCNC(=O)CCSSCCC(=O)NCCc1ccc(C=O)c(C=O)c1
Put plainly: lysine labeling ratio R10:1 (500 µM / 50 µM probe), SILAC-ABPP in living cells; higher = lower intrinsic lysine reactivity toward the probe, active = 2 or less. As to conditions: HeLa; probe concentrations 500 vs 50 µM. In short, it runs like this:
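An alkyne-tagged lysine probe with a disulfide linker labelled living HeLa cells in PBS at room temperature at either 50 µM or 500 µM, using SILAC light and heavy cells in forward and reverse label swaps. Lysates were mixed, clicked to biotin-azide, trypsin-digested, enriched on neutravidin, DTT-released, alkylated and measured by LC-MS/MS on a TIMS-TOF Pro. Each lysine's R is the filtered median high-probe/low-probe MS1 peptide ratio, combined as the median over forward and reverse replicates, with 20 as the upper limit.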
As to UniProt Q15149 (lysine site: K3476), the “lysine labeling ratio R10:1” value is 1.8 (active).

For UniProt Q16363 (lysine site: K518), the “lysine labeling ratio R10:1” value was 2.09.

On to “MSN (lysine site: K501) (UniProt P26038)”, for which the “lysine labeling ratio R10:1” value was 5.08.

With “RPL3 (lysine site: K229) (UniProt P39023)”, the “lysine labeling ratio R10:1” value is 1.36 (active).

On to “TXNRD1 (lysine site: K245) (UniProt Q16881)”, for which the “lysine labeling ratio R10:1” value is 7.79.

Regarding “ICAM1 (lysine site: K67) (UniProt P05362)”, the “lysine labeling ratio R10:1” value was 1.69 (active).

For the target “ITGB1 (lysine site: K136) (UniProt P05556)”, the “lysine labeling ratio R10:1” value was 1.75 (active).

Regarding UniProt O95980 (lysine site: K684), the “lysine labeling ratio R10:1” value is 1.24 (active).

On to “FLNA (lysine site: K1294) (UniProt P21333)”, for which the “lysine labeling ratio R10:1” value is 2.32.

Turning to “FRAS1 (lysine site: K3209) (UniProt Q86XX4)”, the “lysine labeling ratio R10:1” value is 2.67.

On to “KRT18 (lysine site: K317) (UniProt P05783)”, for which the “lysine labeling ratio R10:1” value is 7.92.

For UniProt Q15149 (lysine site: K2350), the “lysine labeling ratio R10:1” value is 4.82.

Consider “ITGA2 (lysine site: K821) (UniProt P17301)”, for which the “lysine labeling ratio R10:1” value was 3.08.

Consider “SMOC1 (lysine site: K53) (UniProt Q9H4F8)”, for which the “lysine labeling ratio R10:1” value was 2.22.

For “PLOD2 (lysine site: K593) (UniProt O00469)”, the “lysine labeling ratio R10:1” value was 1.21 (active).

As for “MCAM (lysine site: K398) (UniProt P43121)”, the “lysine labeling ratio R10:1” value is 5.61.

“ITGAV (lysine site: K338) (UniProt P06756)”: the “lysine labeling ratio R10:1” value was 3.21.

In the case of “NUMA1 (lysine site: K1475) (UniProt Q14980)”, the “lysine labeling ratio R10:1” value was 5.25.

“LMO7 (lysine site: K1248) (UniProt Q8WWI1)”: the “lysine labeling ratio R10:1” value is 0.993 (active).

As for “MCAM (lysine site: K185) (UniProt P43121)”, the “lysine labeling ratio R10:1” value was 3.4.

For UniProt Q8WXI7 (lysine site: K13558), the “lysine labeling ratio R10:1” value is 5.1.

As for “TSPAN3 (lysine site: K110) (UniProt O60637)”, the “lysine labeling ratio R10:1” value is 4.07.

Consider “EEF1G (lysine site: K401) (UniProt P26641)”, for which the “lysine labeling ratio R10:1” value was 2.74.

With “GNS (lysine site: K502) (UniProt P15586)”, the “lysine labeling ratio R10:1” value was 0.59 (active).

For the target “EPRS (lysine site: K435) (UniProt P07814)”, the “lysine labeling ratio R10:1” value is 2.68.

In the case of “DCTN2 (lysine site: K65) (UniProt Q13561)”, the “lysine labeling ratio R10:1” value is 1.14 (active).

Consider “STMN1 (lysine site: K53) (UniProt P16949)”, for which the “lysine labeling ratio R10:1” value is 1.68 (active).

As to “RAB8A (lysine site: K197) (UniProt P61006)”, the “lysine labeling ratio R10:1” value was 2.44.

Consider “IGF2R (lysine site: K1285) (UniProt P11717)”, for which the “lysine labeling ratio R10:1” value is 0.936 (active).

For “ITGA3 (lysine site: K161) (UniProt P26006)”, the “lysine labeling ratio R10:1” value was 5.16.

Turning to UniProt Q9UHI8 (lysine site: K655), the “lysine labeling ratio R10:1” value was 2.17.

For the target “L1CAM (lysine site: K222) (UniProt P32004)”, the “lysine labeling ratio R10:1” value was 9.33.

Turning to “SCAMP3 (lysine site: K102) (UniProt O14828)”, the “lysine labeling ratio R10:1” value was 1.06 (active).

As to “LPL (lysine site: K129) (UniProt P06858)”, the “lysine labeling ratio R10:1” value was 1.65 (active).

Regarding UniProt Q15149 (lysine site: K1725), the “lysine labeling ratio R10:1” value was 1.57 (active).

With “ROR2 (lysine site: K113) (UniProt Q01974)”, the “lysine labeling ratio R10:1” value is 6.49.

As to “P4HB (lysine site: K81) (UniProt P07237)”, the “lysine labeling ratio R10:1” value is 6.39.

Regarding “HSPA9 (lysine site: K106) (UniProt P38646)”, the “lysine labeling ratio R10:1” value was 6.72.

In the case of “ACTN1 (lysine site: K741) (UniProt P12814)”, the “lysine labeling ratio R10:1” value is 1.15 (active).

For “TLN1 (lysine site: K875) (UniProt Q9Y490)”, the “lysine labeling ratio R10:1” value was 7.4.
